# Data reported in PubChem BioAssay (NCATS).
# Where “and” joins values, the source holds several entries; their conditions need not be identical. Equal entries are not always repeated. Results filed as inconclusive are left out. Calls of active or inactive are those of the source. Unless noted, the call rests on the fitted dose curve; in most records, active means well fitted curve in the direction sought with a large enough effect; inconclusive means small, poorly fitted or top-dose-only effect, or another doubt; inactive means no such curve, though single readings can be large; an effect the other way counts as inactive or inconclusive.
# How the values were obtained:
# [1] = molecular target: Ubiquitin carboxyl-terminal hydrolase 2 (Homo sapiens) (UniProt O75604); assay: qHTS for Inhibitors of Ubiquitin-specific Protease USP2a Using CHOP2 as the Reporter: K484 Substrate (AID 652173);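 further: cleavage of internally quenched K48 di-ubiquitin substrate measured as rising fluorescence over time; nearly all actives have a fitted effect of over 70% in size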
# Excerpt: Homeostasis of cellular proteins is maintained through a combination of synthesis and degradation. The pathway that accounts for the majority of protein degradation is the ubiquitin-proteasomal pathway. Ubiquitin (Ub) is highly conserved in all cells and the generation of a multi-Ub chain typically targets proteins for degradation by the proteasome. However, ubiquitination is highly reversible and dynamic. Deubiquitination, the reverse process, is catalyzed through the action of enzymes referred to as isopeptidases or deubiquitinating enzymes (DUBs). This group of enzymes is collectively responsible for maintaining adequate pools of free ubiquitin and regulating the ubiquitination status of cellular proteins. The class of DUBs referred to as the ubiquitin-specific proteases (USP) family functions endoproteolytically to cleave Ub chains from a wide range of protein substrates. […] Confirmed qHTS active compounds were tested in orthogonal USP2 assays utilizing a di-ubiquitin substrate labeled with a quencher on one ubiquitin and a fluorescent compound on the other, i.e. the substrate has internally quenched fluorescence or IQF (Lifesensors). In the presence of active USP2, the diubiquitin (DiUb) is cleaved and the fluorescence at 598 nm increases. […] Upon inhibition of USP2, the fluorescence signal from cleaved substrate increases less over time than in the absence of an inhibitor. […]
# [2] = molecular target: Tyrosine-protein kinase Yes (Homo sapiens) (UniProt P07947); assay: qHTS for small molecule inhibitors of Yes1 kinase: Primary Screen (AID 686947);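 further: plate controls were DMSO with enzyme for no effect and no-enzyme DMSO wells for full effect; nearly all actives have a fitted effect of over 60% in size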
# In short: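 ADP-Glo luminescence readout; final 4 nM Yes1, 0.1 mM ATP, 0.3 mg/mL poly(E4Y), Tris pH 7.5, MgCl2, DTT, Brij-35. 20 min compound preincubation, 60 min reaction at RT. Normalized to DMSO wells with and without enzyme.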
# [3] = qHTS for small molecule inhibitors of Yes1 kinase: Counter Assay (AID 686950);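 further: no kinase present so only ADP-Glo detection of a fixed ADP amount is tested; luminescence from ADP-Glo reporting ADP in a fixed ATP and ADP mixture; 0% = DMSO wells with ATP plus ADP and -100% = ATP-only wells without ADP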
# In short: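 Luminescence read-out from ADP-Glo quantifies a fixed ADP amount (0.02 mM ADP with 0.08 mM ATP) after 60 min at room temperature; signal is normalized between DMSO wells with ATP/ADP and with 0.1 mM ATP alone.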
# [4] = qHTS profiling for inhibitors of Plasmodium falciparum (3D7) proliferation (AID 743322; call rule not given here;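 further: infected erythrocytes exposed to compound for 72 h before lysis; 100% = DMSO vehicle wells and 0% = 0.29 µM artemisinin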); conditions: P. falciparum 3D7 proliferation; at 28.7 µM (top of the series)
# In short: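 Erythrocytes infected with P. falciparum (0.3% parasitemia, 2.5% hematocrit) incubated with compounds 72 h at 37 C, 5% CO2. Lysis with saponin/Triton buffer containing SYBR Green I, overnight at room temperature in the dark; DNA fluorescence (485/535 nm) normalised to 0.29 uM artemisinin and DMSO.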
# [5] = qHTS profiling for inhibitors of Plasmodium falciparum (DD2) proliferation (AID 743323; call rule not given here); conditions: lower = more inhibition; at 28.7 µM (top of the series)
# In short: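 SYBR Green fluorescence (ex 485, em 535 nm) of lysed cultures gives parasite DNA content; wells normalized to artemisinin (0.29 uM) and DMSO controls. Infected red cells: 0.3% parasitemia, 2.5% hematocrit, 72 h, 37 C.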
# [6] = qHTS for compounds that reverse cellular toxicity of Amyloid beta (A-beta) peptide in yeast: LOPAC Validation Assay (AID 720559);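 further: plate controls were DMSO for no effect and equimolar ferric chloride plus clioquinol rescue for full effect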
# In short: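 Yeast expressing toxic A-beta grown with pinned compounds at 30 C for 48 hr. Growth measured as absorbance at 600 nm; data normalized to DMSO and to an equimolar FeCl3/clioquinol mixture as positive control.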
# [7] = qHTS assay for cell viability of HEK293 cells (AID 743288); conditions: ATP luminescence (CellTiter-Glo), 18 h, stronger effect = lower value; further: on the % scale 0 is the no-effect control and ±100 the full control effect; nearly all actives have a fitted effect of over 50% in size
# In short: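 Parental HEK293 cells, 2,000 per well, preincubated at least 5 h at 37 C, then exposed to compounds in DMSO for 18 h at 37 C. Viability by CellTiter-Glo ATP luminescence after 30 min at room temperature.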
# Tyrosine-protein kinase Yes (Homo sapiens), sequence (P07947 whole entry, looked up): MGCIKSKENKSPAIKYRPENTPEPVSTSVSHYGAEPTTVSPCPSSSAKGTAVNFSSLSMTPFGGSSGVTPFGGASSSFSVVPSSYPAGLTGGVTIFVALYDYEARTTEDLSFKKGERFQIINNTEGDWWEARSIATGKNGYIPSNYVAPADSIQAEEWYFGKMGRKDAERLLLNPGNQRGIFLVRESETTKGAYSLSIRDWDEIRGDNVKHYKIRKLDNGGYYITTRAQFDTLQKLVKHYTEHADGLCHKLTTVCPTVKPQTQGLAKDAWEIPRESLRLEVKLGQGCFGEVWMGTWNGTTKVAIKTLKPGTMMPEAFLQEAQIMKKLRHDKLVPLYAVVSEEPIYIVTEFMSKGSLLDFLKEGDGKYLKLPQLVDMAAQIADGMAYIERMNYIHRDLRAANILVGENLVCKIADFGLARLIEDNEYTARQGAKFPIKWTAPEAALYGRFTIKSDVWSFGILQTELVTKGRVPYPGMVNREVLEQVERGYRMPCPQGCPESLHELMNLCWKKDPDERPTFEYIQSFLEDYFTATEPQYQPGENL
# Ubiquitin carboxyl-terminal hydrolase 2 (Homo sapiens), sequence (O75604 whole entry, looked up): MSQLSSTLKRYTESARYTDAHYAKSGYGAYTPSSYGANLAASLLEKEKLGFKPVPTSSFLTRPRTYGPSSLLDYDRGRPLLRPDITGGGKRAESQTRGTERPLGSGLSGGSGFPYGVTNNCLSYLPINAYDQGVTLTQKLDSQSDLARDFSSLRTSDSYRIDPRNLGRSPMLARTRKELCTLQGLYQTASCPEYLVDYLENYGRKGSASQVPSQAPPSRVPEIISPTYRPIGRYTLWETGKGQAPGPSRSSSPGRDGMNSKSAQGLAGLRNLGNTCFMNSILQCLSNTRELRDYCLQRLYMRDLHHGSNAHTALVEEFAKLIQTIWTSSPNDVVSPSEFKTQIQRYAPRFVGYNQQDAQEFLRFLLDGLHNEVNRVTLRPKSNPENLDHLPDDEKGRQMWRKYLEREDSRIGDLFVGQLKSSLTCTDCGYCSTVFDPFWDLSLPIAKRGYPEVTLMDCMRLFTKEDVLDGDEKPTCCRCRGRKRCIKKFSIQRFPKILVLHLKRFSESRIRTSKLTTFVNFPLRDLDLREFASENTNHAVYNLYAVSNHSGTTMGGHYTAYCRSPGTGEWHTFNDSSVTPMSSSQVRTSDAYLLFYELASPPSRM
structure (smiles),measurement,setting,value
Cc1cc(NS(=O)(=O)c2ccc(N)cc2)no1,outcome,[1],inactive
O=P1(N(CCCl)CCCl)NCCCO1 (configuration not stated),outcome,[2],inactive
same,outcome,[3],inactive
same,remaining parasite growth % (stronger effect = lower value),[4],108% and 105%
same,"activity, percent of control",[5],108% and 125%
CC(=O)N1CCN(c2ccc(OC[C@H]3CO[C@](Cn4ccnc4)(c4ccc(Cl)cc4Cl)O3)cc2)CC1,outcome,[6],inactive
CCOP(=S)(OCC)Oc1ccc2c(C)c(Cl)c(=O)oc2c1,max response,[7],-5.48% (inactive)
